# This excerpt belongs to a sample that is enriched for hits.
# GIRK2 act – Activates human GIRK2-containing potassium channels; P48051; AID 1259324; 34,000 tested, under 10 active; HEK293 GIRK2/NPY4 cells, thallium flux fluorescence; activation (% efficacy), % for hits at 37.5 µM;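 active means primary screen hit, no activity in plain HEK293 cells, and in GIRK2-only cells above 5% efficacy rising with concentration; inactive means the rest, including fluorescent compounds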;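 further: efficacy is normalized control-subtracted fluorescence 15 s after thallium addition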
# Target sequence (P48051 whole entry, looked up): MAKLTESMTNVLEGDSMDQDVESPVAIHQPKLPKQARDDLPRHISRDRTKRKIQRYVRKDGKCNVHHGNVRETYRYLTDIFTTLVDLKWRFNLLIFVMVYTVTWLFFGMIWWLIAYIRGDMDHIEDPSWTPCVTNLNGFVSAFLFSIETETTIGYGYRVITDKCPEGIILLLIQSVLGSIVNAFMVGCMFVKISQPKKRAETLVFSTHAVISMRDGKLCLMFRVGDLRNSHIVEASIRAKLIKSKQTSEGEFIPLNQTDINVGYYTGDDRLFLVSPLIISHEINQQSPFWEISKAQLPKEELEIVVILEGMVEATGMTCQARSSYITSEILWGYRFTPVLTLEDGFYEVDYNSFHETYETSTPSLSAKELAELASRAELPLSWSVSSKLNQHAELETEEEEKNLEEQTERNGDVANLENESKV
# GluA2 TARP mod – modulates AMPAR-stargazin complexes; O88602+P19491; HEK293 GluA2+stargazin, membrane potential dye (FDSS), glutamate EC50; hits were called plate by plate, in both directions; calls only at 30 µM; 40,000 compounds, 3.5% hits;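 active means any of four per-well response measures lying three or more SD from its plate-wide compound average, in either direction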
# Calls only; i = inactive; nt = no result shown; + = active, no number; ! = not active in a repeat.
SMILES,GIRK2 act,GluA2 TARP mod
CCOC(=O)C1CCN(C(=O)c2cccc(-n3ccc4ccccc43)c2)CC1,i,i
O=C(NCCn1ncc2c(N3CCN(c4ncccn4)CC3)ncnc21)c1ccco1,i,i
COc1cc(/C=C2\SC(=S)N(c3ccccc3Br)C2=O)ccc1O,nt,+
O=C(NCc1ccc2c(c1)OCO2)c1ccc(N2CCCCS2(=O)=O)cc1,i,i
Cc1ccc(S(=O)(=O)N2CCCCC2CC(=O)NC2CCCCCC2)cc1 (centres undefined),nt,+
COc1ccc(S(=O)(=O)N2CCCCC2CC(=O)NCCCc2ccccc2)cc1 (centres undefined),nt,i
COc1ccc(S(=O)(=O)NCCC(=O)N2CCCCC2)cc1N(C)S(=O)(=O)c1ccccc1,nt,i
COc1ccc(Cl)cc1S(=O)(=O)NCCOc1ccc(-c2ccccc2)nn1,i,i
COc1ccc(OC)c(-c2ccc(=O)n(Cc3ccccc3)n2)c1,i,i
COc1ccc(S(=O)(=O)NCCOc2ccc(-c3ccc(C)cc3)nn2)cc1OC,i,i
O=C(/C=C/c1ccco1)N1CCC(CNS(=O)(=O)Cc2ccccc2)CC1,i,i
O=C(Nc1ccc(-c2ccc(N3CCOCC3)nn2)cc1)Nc1cccc(Cl)c1,i,+
COc1cccc(NC(=O)N2CCN(c3cc(OC)nc(OC)n3)CC2)c1,i,i
COc1ccc(S(=O)(=O)CC(=O)Nc2nc3ccc([N+](=O)[O-])cc3s2)cc1,i,i
O=C(Nc1ccccc1C(F)(F)F)c1ccc(=O)n(Cc2ccccc2F)c1,i,+
COc1ccc(OC)c(-c2csc(NC(=O)c3ccc(SC(C)C)cc3)n2)c1,i,i
O=c1c(O)c(-c2ccccc2)oc2ccccc12,nt,i
COc1cccc(-n2nnc3c(N4CCN(C(=O)c5ccc(Cl)cc5)CC4)ncnc32)c1,nt,i
COCCCn1c(N)c(S(=O)(=O)c2cc(C)ccc2C)c2nc3ccccc3nc21,i,i
CS(=O)(=O)N1CCC(C(=O)NCCOc2ccc3nnc(-c4ccccc4)n3n2)CC1,i,i
O=S(=O)(NCC#CCN1CCc2ccccc2C1)c1ccc2ccccc2c1,i,i
COc1ccccc1C(=O)Oc1c(C)cccc1C,i,i
Cc1cc(N2CCCCC2)nc(N2CCN(C(=O)Cc3ccccc3)CC2)n1,i,+
O=C(N1CCC(Cn2cccn2)CC1)C1(c2ccc(Cl)cc2)CCCC1,i,+
Cc1cnn(C)c1C(=O)Nc1nnc(-c2ccnn2C)o1,i,i
SMILES,GIRK2 act,GluA2 TARP mod
COc1cc(/C=C2\SC(=S)N(c3ccc4c(c3)OCO4)C2=O)cc(OC)c1OC,nt,i
CCOC(=O)c1ccccc1NC(=O)CN1CCCN(Cc2ccccc2Cl)S1(=O)=O,i,+
Cc1ccc(-c2ccc(=O)n(CCCC(=O)N3c4ccccc4CC3C)n2)cc1 (centres undefined),i,+
COc1ccc(C)c2sc(N(CCN3CCOCC3)C(=O)c3ccc(Br)s3)nc12,nt,+
CCOc1ccccc1NC(=O)c1ccc(S(=O)(=O)c2ccc(Cl)cc2)nc1,i,i
COc1ccccc1CCNC(=O)c1nc(-c2cnccn2)no1,i,i
COc1ccccc1C(=O)NCCNc1ccc(Nc2cccc(C)n2)nn1,i,nt
COc1ccc(S(=O)(=O)N2CCOC23CCN(C(=O)c2cc(C)oc2C)CC3)cc1,i,i
CCN(CC)c1cc(C)nc(Nc2ccc(NC(=O)C(C)(C)C)cc2)n1,i,+
COc1cc(-c2nnc(NC(=O)c3ccc(C(C)=O)cc3)o2)cc(OC)c1OC,nt,+
CC(=O)N1CCc2c(sc(NC(=O)c3cc(C)no3)c2C(N)=O)C1,i,+
O=C(NNC(=O)c1cccn(Cc2ccc(F)cc2)c1=O)c1ccc([N+](=O)[O-])o1,i,i
CCn1c(=O)c2c(nc3n(-c4cc(OC)ccc4OC)c(-c4ccccc4)cn23)n(C)c1=O,i,i
COc1ccc(CCNC(=O)CCc2sc(C)nc2-c2cccs2)cc1OC,nt,i
CN(C)CCNC(=O)C(=O)Nc1ccc([N+](=O)[O-])cc1,nt,i
CCOc1cc(C(=O)NCC2COC3(CCCCC3)O2)cc(OCC)c1OCC (centres undefined),i,i
Cn1c2c(c(=O)[nH]c1=O)C(c1cccc(O)c1)NC(=O)N2 (centres undefined),i,i
COc1ccc(C(=O)Nc2nnc(-c3ccc(Br)s3)o2)cc1OC,i,+
C=CCNC(=O)CSc1ccnc2c1c(=O)n(C)c(=O)n2C,i,i
CCOc1ccc(-n2nnnc2SC(C)C(=O)Nc2ccccc2C(=O)OC)cc1 (centres undefined),nt,+
CCOc1ccc(S(=O)(=O)NCCOc2ccc(-c3ccccc3)nn2)cc1,i,+
CSc1nc(-c2ccccc2)c(NC(=O)c2ccco2)s1,i,i
Cc1sc(NC(=O)c2ccc(S(=O)(=O)C(C)C)cc2)c(C#N)c1C,i,i
O=C(Nc1ccc(-n2cnnn2)cc1)C1COCC(=O)N1Cc1ccccc1 (centres undefined),i,i
